Bioassay records as filed in PubChem.
JMJD2E inh – inhibitors of human JMJD2E histone demethylase | JMJD2E catalytic domain, FDH-coupled NADH fluorescence (FDH is formaldehyde dehydrogenase) | B2RXH2 | Potency, µM (doses to about 57.1 µM), for the others: top-dose activity change, negative = inhibition, actives largely listed as inhibitors | 230,000 tested, 1.6% active | AID 2147; active = well fitted inhibition curve with a large enough effect, not every such curve was filed as active; inconclusive = small, poorly fitted or top-dose-only effect, or another doubt; inactive = no such curve, though single readings can be large or run the other way;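 also: potency is read from the fitted curve at half-maximal effect; 0% = wells with enzyme and -100% = buffer wells without enzyme; nearly all actives have a fitted effect of over 50% in size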
Target sequence (B2RXH2 1-337 limits assumed): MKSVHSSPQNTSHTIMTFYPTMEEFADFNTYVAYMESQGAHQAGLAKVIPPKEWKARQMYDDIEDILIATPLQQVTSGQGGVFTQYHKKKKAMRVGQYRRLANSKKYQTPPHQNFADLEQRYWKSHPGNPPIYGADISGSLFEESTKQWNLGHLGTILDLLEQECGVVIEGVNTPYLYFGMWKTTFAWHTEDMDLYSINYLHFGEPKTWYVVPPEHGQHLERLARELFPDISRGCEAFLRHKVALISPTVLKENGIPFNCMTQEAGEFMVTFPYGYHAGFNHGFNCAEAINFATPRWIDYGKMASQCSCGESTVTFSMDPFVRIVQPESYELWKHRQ
NPSR antag – blocks cAMP signaling of the human neuropeptide S receptor; 220,000 tested, 1% active; Potency, µM (titrated, usually from 38.3 µM), for the others: at the highest dose activity change, negative = inhibition, hits mostly inhibitors; Q6W5P4; CHO-NPSR cells, cAMP TR-FRET, antagonist mode; also: potency is read from the fitted curve at half-maximal effect; nearly all actives have a fitted effect of over 50% in size
Target sequence (Q6W5P4 whole entry, looked up): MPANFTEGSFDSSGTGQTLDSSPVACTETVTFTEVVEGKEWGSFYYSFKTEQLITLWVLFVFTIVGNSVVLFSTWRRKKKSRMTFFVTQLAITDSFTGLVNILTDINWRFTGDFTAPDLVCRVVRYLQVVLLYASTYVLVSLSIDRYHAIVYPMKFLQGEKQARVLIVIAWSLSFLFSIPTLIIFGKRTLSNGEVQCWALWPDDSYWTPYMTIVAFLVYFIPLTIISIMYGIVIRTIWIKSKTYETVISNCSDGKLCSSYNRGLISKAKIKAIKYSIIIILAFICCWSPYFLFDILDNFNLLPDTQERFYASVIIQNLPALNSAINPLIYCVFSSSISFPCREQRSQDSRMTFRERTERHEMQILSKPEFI
FBPA coupling cs – inhibits coupling enzyme system, counter-screen for aldolase hits | coupling enzyme system counterscreen, AmpLite Red fluorescence | activity change, negative = inhibition, % at 58.2 µM, hits read low | 290,000 tested, 0.67% active; in the data active = activity change below about -30%
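Final compound at 57.5 uM, incubated 10 min at RT with coupling enzyme reagent (glyceraldehyde-3-phosphate), then 20 min with substrate and AmpLite Red detection. Fluorescence read at 525/598 nm; tests interference with the coupling assay, not aldolase inhibition.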
RGS12 GoLoco inh – RGS12 GoLoco-Gai1 interaction inhibition | Potency, µM (titrated, usually from 61.6 µM), for the others: top-dose activity, negative = inhibition, actives largely listed as inhibitors | AID 880 | Gai1:RGS12 GoLoco peptide FP, rhodamine, 10 min | 230,000 tested, 0.44% active; active = well fitted inhibition curve with a large enough effect, not every such curve was filed as active; inactive = no such curve, though single readings can be large or run the other way; also: potency is read from the fitted curve at half-maximal effect; nearly all actives have a fitted effect of over 30% in size
Sfp inh – inhibitors of Bacillus subtilis Sfp phosphopantetheinyl transferase | Biochemical Sfp PPTase activity, qHTS | Potency, µM, inactives show largest response in the series, negative = inhibition, usual class: inhibitors | 310,000 tested, 3.5% active | AID 1490;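 also: the enzyme is Sfp with the accession as filed and its product quenches rhodamine fluorescence; potency is read from the fitted curve at half-maximal effect; 0% = enzyme reaction without inhibitor and -100% = no enzyme wells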
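Buffer: 50 mM Hepes-Na pH 7.6, 10 mM MgCl2, 0.01% Nonidet P-40, 0.01% BSA. Enzyme 15 nM, pre-exposed to compound 15 min; substrates then added and fluorescence change tracked over 30 min.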
ALDH1A1 inh – blocks purified human ALDH1A1 activity; Purified ALDH1A1, NADH fluorescence, propionaldehyde substrate; Potency, µM (doses to about 75.3 µM), without a hit: at the highest dose activity, negative = inhibition, actives largely listed as inhibitors; 220,000 tested, 7.3% active; AID 1030; active = well fitted inhibition curve with a large enough effect, not every such curve was filed as active; inconclusive = small, poorly fitted or top-dose-only effect, or another doubt; inactive = no such curve, though single readings can be large or run the other way;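 also: potency is read from the fitted curve at half-maximal effect; plate controls were no enzyme wells and a reference inhibitor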
An asterisk follows results filed as active; [ ] = remark or other dose. This is a sample that favours compounds with a hit; in the whole collection about 8.5% have one here. Unless noted, calls follow the shape of the dose curve; as a rule, active = well fitted curve in the direction sought with a large enough effect; inconclusive = small, poorly fitted or top-dose-only effect, or another doubt; inactive = no such curve, though single readings can be large; an effect the other way counts as inactive or inconclusive. Unless noted, % is scaled to controls: 0 for no effect and ±100 for the full control effect.

How did O=C(N/N=C/c1ccccc1O)NC12CC3CC(CC(C3)C1)C2 do in these assays?
FBPA coupling cs: 1; Sfp inh: 10%

What do the screens show for `CC(C)N1CCc2c(sc(NC(=O)c3ccc(S(=O)(=O)N4CCOCC4)cc3)c2C#N)C1`?
JMJD2E inh: -27%; NPSR antag: -4%[46.1 µM]; FBPA coupling cs: -1; RGS12 GoLoco inh: 164%; Sfp inh: -17%; ALDH1A1 inh: 10µM*

How did NC(=O)NNc1cccc(Cl)n1 do in these assays?
JMJD2E inh: -7%; NPSR antag: 15%; FBPA coupling cs: -1; RGS12 GoLoco inh: 9%; Sfp inh: inconclusive; ALDH1A1 inh: 35µM*

What do the screens show for `COc1ccc(C2C(C#N)=C(SC)NC3=C2C(=O)CC(C)(C)C3)cc1` (configuration not stated)?
JMJD2E inh: inconclusive; NPSR antag: -12%[46.1 µM]; FBPA coupling cs: 4; RGS12 GoLoco inh: 1%; Sfp inh: 12%; ALDH1A1 inh: 14µM*

What do the screens show for `O=C(NCCCN=C1NS(=O)(=O)c2ccccc21)c1ccc(S(=O)(=O)N2CCCCC2)cc1`?
JMJD2E inh: 10%; NPSR antag: -5%[46.1 µM]; FBPA coupling cs: 9; RGS12 GoLoco inh: 8%; Sfp inh: 12%; ALDH1A1 inh: 14µM*

How did CS(=O)(=O)c1ccc(S(=O)(=O)N2CCC(CO)(CCCc3ccccc3)CC2)cc1 do in these assays?
FBPA coupling cs: 6; Sfp inh: 11%

What do the screens show for `Cc1nc(NN)c2c3c(sc2n1)COC(C)(C)C3`?
FBPA coupling cs: -3; Sfp inh: 56µM*

What do the screens show for `CC(C)CC(OC(=O)c1ccc(Cl)nc1)C(=O)NC1CCCC1` (configuration not stated)?
FBPA coupling cs: 0; Sfp inh: 17%

How did O=S(=O)(N/N=C/c1ccc(N2CCOCC2)cc1)c1ccc(Br)cc1 do in these assays?
JMJD2E inh: inconclusive; NPSR antag: -21%; FBPA coupling cs: 3; RGS12 GoLoco inh: 13%; Sfp inh: 2%; ALDH1A1 inh: inconclusive

Results for CNc1nc(N)c([N+](=O)[O-])c(Nc2ccccc2OC)n1 ?
FBPA coupling cs: 1; Sfp inh: -2%

How did N#C/C(=C/c1ccc(N2CCCCC2)cc1)c1cccc(F)c1 do in these assays?
JMJD2E inh: 0%; NPSR antag: -19%; FBPA coupling cs: 1; RGS12 GoLoco inh: 3%; Sfp inh: -8%; ALDH1A1 inh: -4%

Results for COc1ccc(-c2nnn(CC(=O)Nc3sc4c(c3C#N)CCCC4)n2)cc1 ?
JMJD2E inh: -1%; NPSR antag: -17%[46.1 µM]; FBPA coupling cs: -3; RGS12 GoLoco inh: -4%; Sfp inh: 5%; ALDH1A1 inh: 10µM*

What do the screens show for `O=C(Cn1c(S(=O)(=O)Cc2ccccc2)nc2ccccc21)N1CCCCC1`?
JMJD2E inh: -5%; NPSR antag: -15%[46.1 µM]; FBPA coupling cs: -2; RGS12 GoLoco inh: -5%; Sfp inh: 15%; ALDH1A1 inh: 25µM*

How did O=C(NC(=S)N1CCN(c2ccc(Cl)cc2[N+](=O)[O-])CC1)c1cccs1 do in these assays?
JMJD2E inh: 4%; NPSR antag: -41%; FBPA coupling cs: 7; RGS12 GoLoco inh: -7%; Sfp inh: 6%; ALDH1A1 inh: 7.9µM*

What do the screens show for `COc1ccc(CNC(=O)COC(=O)c2ccccn2)cc1`?
JMJD2E inh: -6%; NPSR antag: 7%; FBPA coupling cs: 1; RGS12 GoLoco inh: 1%; Sfp inh: -2%; ALDH1A1 inh: 25µM*

How did Cc1ccc(N(CC(=O)NCCSCc2ccco2)S(=O)(=O)c2ccc(F)cc2)cc1 do in these assays?
JMJD2E inh: -24%; NPSR antag: 42%; FBPA coupling cs: 0; RGS12 GoLoco inh: 1%; Sfp inh: -25%; ALDH1A1 inh: 20µM*

How did COC(=O)CC1C(=O)NCCN1C(=O)c1ccccc1 (configuration not stated) do in these assays?
JMJD2E inh: -4%; NPSR antag: -8%[46.1 µM]; FBPA coupling cs: 1; RGS12 GoLoco inh: 6%; Sfp inh: 14%; ALDH1A1 inh: 9%

Results for CCOC(=O)c1[nH]cc(-c2ccccc2)c1N1CCOCC1 ?
JMJD2E inh: 0%; NPSR antag: -4%[46.1 µM]; FBPA coupling cs: 0; RGS12 GoLoco inh: -7%; Sfp inh: -101%; ALDH1A1 inh: 2.8µM*

How did Nc1nc2c(C(=O)NCc3cccs3)nnn2c2cccc(Cl)c12 do in these assays?
RGS12 GoLoco inh: 8%[14.2 µM]; ALDH1A1 inh: -16%[13.5 µM]

Results for CCCCNC(=O)CSc1nnc(-c2c[nH]c3ccccc23)n1CC1CCCO1 (configuration not stated) ?
JMJD2E inh: -3%; NPSR antag: -11%[46.1 µM]; FBPA coupling cs: 1; RGS12 GoLoco inh: 3%; Sfp inh: 16%; ALDH1A1 inh: 12%

How did CCOc1ccccc1/C=C(/NC(=O)c1ccccc1)C(=O)N(CC)CC do in these assays?
JMJD2E inh: -7%; NPSR antag: -2%; FBPA coupling cs: 1; RGS12 GoLoco inh: -13%; Sfp inh: 9%; ALDH1A1 inh: 2%

Results for Cc1ccc(C)c(/C=C/C(=O)c2ccccc(=O)c2O)c1 ?
JMJD2E inh: 22µM*; NPSR antag: 13µM*; FBPA coupling cs: -1; RGS12 GoLoco inh: 14%; Sfp inh: inconclusive; ALDH1A1 inh: -7%

Results for Cc1cc(Cl)c(OCCCN(C)C)c(Br)c1 ?
JMJD2E inh: inconclusive; NPSR antag: 16%; FBPA coupling cs: -3; RGS12 GoLoco inh: 5%; Sfp inh: -7%; ALDH1A1 inh: -12%

Results for C/C(=N\NC(N)=S)C1=CCC2C3CC[C@H]4CC(O)CC[C@]4(C)C3CC[C@]12C (some centres not stated) ?
FBPA coupling cs: 0; Sfp inh: 40µM*

What do the screens show for `COc1ccc2c(CC(=O)Nc3ccc(OC)nc3)coc2c1`?
JMJD2E inh: -10%; NPSR antag: -2%; FBPA coupling cs: -1; RGS12 GoLoco inh: 0%; Sfp inh: 12%; ALDH1A1 inh: -4%

How did CNC(=O)COc1coc(CN2CCN(c3ccc(OC)cc3)CC2)cc1=O do in these assays?
Sfp inh: 4%

What do the screens show for `O=[N+]([O-])c1cccc(C2Nc3cccc4cccc(c34)N2)c1`?
JMJD2E inh: inconclusive; NPSR antag: -11%; FBPA coupling cs: -20; RGS12 GoLoco inh: -13%; Sfp inh: 45µM*; ALDH1A1 inh: inconclusive
